The text below walks through data of PubChem BioAssay (NCI).

A short description of assay [1]: NCI Yeast Anticancer Drug Screen. Data for the rad50 strain (AID 155).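 Also: 0% = growth of vehicle-only cultures of the same strain.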 Conditions: S. cerevisiae rad50 strain growth inhibition; at 50.0 µM; active compounds read high. An outline of the steps:
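Compounds were tested on a yeast strain with an engineered DNA damage repair alteration; the reported value is growth inhibition normalised to vehicle treatment.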

Assay [2] can be described thus: NCI Yeast Anticancer Drug Screen. Data for the mec2-1 strain (AID 157). Conditions: S. cerevisiae mec2-1 strain, at 50.0 µM, active compounds read high. An outline of the steps: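 Each compound was tested on mec2-1 yeast, a strain altered in DNA damage repair or cell cycle control. Growth inhibition is reported relative to vehicle.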
The nature of assay [3]: NCI Yeast Anticancer Drug Screen. Data for the sgs1 mgt1 strain (AID 161).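 Also: 0% = growth of cultures given vehicle only.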 Conditions: S. cerevisiae sgs1 mgt1 strain, at 50.0 µM, active compounds read high. An outline of the steps:
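Genetically altered yeast, compound exposure, growth inhibition relative to vehicle.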

The nature of assay [4]: NCI Yeast Anticancer Drug Screen. Data for the cln2 rad14 strain (AID 165).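 Also: 0% = growth equal to vehicle treated cultures.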 Conditions: S. cerevisiae cln2 rad14 strain, at 50.0 µM, active compounds read high. An outline of the steps: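 Test compounds were added to cln2 rad14 yeast cultures; inhibition of growth was then determined by comparison with vehicle treatment.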
The nature of assay [5]: NCI Yeast Anticancer Drug Screen. Data for the bub3 strain (AID 167). Conditions: S. cerevisiae bub3 mutant strain, at 50.0 µM, active compounds read high. An outline of the steps:
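Growth of a checkpoint-deficient yeast mutant is measured after compound exposure. Values represent inhibition relative to vehicle.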

Assay [6] can be described thus: NCI Yeast Anticancer Drug Screen. Data for the mlh1 rad18 strain (AID 175). Conditions: S. cerevisiae mlh1 rad18 strain growth inhibition; at 50.0 µM; active compounds read high. An outline of the steps:
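Inhibition values reflect reduced growth of mutant yeast versus vehicle-treated controls following compound exposure; the mutations affect DNA damage repair.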

About 79,000 compounds went through this panel and 15% of them were active in at least one assay; those are over-represented in the sample as a whole. A number with no mark means an inactive call. Active and inactive are the calls of the source. Rule as the data show it: active = growth inhibition above about 70%; inactive = the rest.

Take `COc1cccc2c1CCC1=CC(=O)CCC12C` (stereo not given): the growth inhibition in assay [1] is 22.1%; in assay [2], 5.5%; in assay [3], 17.9%; in assay [4] it was 28.8%; in assay [5], 16.9%; in assay [6] it was -0.65%.

As for `CC1CS(=O)(=O)O1` (stereo not given), the growth inhibition in assay [1] was -4.45%; in assay [2] it was -6.75%; in assay [3] it was -18.6%; in assay [4], 9.5%; in assay [5], 10.3%; in assay [6], 6.8%.

Take `Cc1cc(OCCCC[N+](C)(C)Cc2ccc(Br)o2)c(C(C)C)cc1Cl`: the growth inhibition was 99.5% (active) in assay [1]; 99.5% (active) in assay [2]; 99.2% (active) in assay [3]; 99.3% (active) in assay [4]; 99.2% (active) in assay [5]; 99.3% (active) in assay [6].

With `Cc1ccc(C(=O)O)c(C(=O)O)c1`, the growth inhibition is -11.2% in assay [1]; -18.9% in assay [2]; -18.4% in assay [3]; -4.25% in assay [4]; -17.1% in assay [5]; 1.75% in assay [6].

Regarding `COc1ccc(/C=C/c2ccc3ccccc3n2)cc1`, the growth inhibition in assay [1] is 3.3%; in assay [2] it was -20.6%; in assay [3], 1.65%; in assay [4], -46.1%; in assay [5] it was 9.45%; in assay [6], -16%.

As to `CCOc1ncc(C(O)c2ccco2)c(OCC)n1` (stereo not given), the growth inhibition in assay [1] was -0.85%; in assay [2], 5.85%; in assay [3], 5.7%; in assay [4], -47.8%; in assay [5], 3.15%; in assay [6], -8%.

Consider `Clc1ccccc1/C=C(/c1ccccc1)c1ccccn1`, for which the growth inhibition in assay [1] was 37.5%; in assay [2] it was 12.3%; in assay [3] it was 23.3%; in assay [4], -8.85%; in assay [5] it was 29.9%; in assay [6] it was 15.8%.

In the case of `N#Cc1ccccc1CC(O)(c1ccccc1)c1ccccc1`, the growth inhibition is 36.5% in assay [1]; -5.85% in assay [2]; -7.75% in assay [3]; 13.7% in assay [4]; -10.2% in assay [5]; 9.8% in assay [6].

On to `C/C(CC(=O)Nc1ccc(C)cc1)=N\NC(N)=S`, for which the growth inhibition in assay [1] was -13.5%; in assay [2] it was -7.7%; in assay [3], 3.45%; in assay [4] it was 8.3%; in assay [5], -1%; in assay [6], -19.6%.

In the case of `CCC(=O)Oc1c(C(C)C)cccc1C(C)(C)C`, the growth inhibition is -22% in assay [1]; -31.6% in assay [2]; -19.7% in assay [3]; -8% in assay [4]; -31.4% in assay [5]; -14.8% in assay [6].

Take `COC(=O)CCCC(=O)O`: the growth inhibition in assay [1] is 4.4%; in assay [2] it was -5.2%; in assay [3] it was -2.6%; in assay [4], -15.4%; in assay [5], 2.9%; in assay [6] it was 8.25%.

`CC(C)(C)C1CCC(C(=O)c2ccccc2)CC1` (stereo not given): the growth inhibition in assay [1] is -7.75%; in assay [2], -4.05%; in assay [3] it was -0.75%; in assay [4], -45.3%; in assay [5], -28.6%; in assay [6], 1.7%.

For `Cn1c(C2CCc3cc(O)ccc3C2)cccc1=O` (stereo not given), the growth inhibition was -26.8% in assay [1]; 13.1% in assay [2]; -4.25% in assay [3]; -19.6% in assay [4]; 14.7% in assay [5]; -4.35% in assay [6].

Consider `CC(C)=CC1CCc2ccccc2N1S(=O)(=O)c1ccc(C)cc1` (stereo not given), for which the growth inhibition was 31.8% in assay [1]; 0.25% in assay [2]; -14.9% in assay [3]; -8.7% in assay [4]; -31.7% in assay [5]; -22.6% in assay [6].

As for `NC(CC(=O)OCc1ccccc1)C(=O)OCc1ccccc1` (stereo not given), the growth inhibition in assay [1] was 9.1%; in assay [2], 9.3%; in assay [3] it was 16.1%; in assay [4] it was -5.9%; in assay [5] it was 3.55%; in assay [6], 4.15%.

As to `O=C1NN2CCCN=C2c2ncccc21`, the growth inhibition in assay [1] is 15.2%; in assay [2], 2.1%; in assay [3], 8.1%; in assay [4] it was 17.1%; in assay [5] it was 2.7%; in assay [6], 20.8%.

In the case of `COc1ccc(N=C2S/C(=N\C(=Nc3ccccc3)SCc3ccccc3)N(c3ccccc3)C2=Nc2ccc(OC)cc2)cc1`, the growth inhibition in assay [1] was -4.55%; in assay [2] it was -5.85%; in assay [3], -8.25%; in assay [4], 4.05%; in assay [5], -6.8%; in assay [6], 5.25%.

Regarding `COc1ccc(Cc2cc(N=NC(N)=O)c(C)cc2O)cc1`, the growth inhibition in assay [1] is -7.35%; in assay [2], -5.65%; in assay [3], -2.55%; in assay [4], 1.75%; in assay [5], 3.5%; in assay [6], 4.55%.

For the compound `CCOC(=O)c1c(C(F)(F)F)oc2c1ccc1nc3nonc3nc12`, the growth inhibition in assay [1] is 43.6%; in assay [2], 21.6%; in assay [3], 23.1%; in assay [4], 27.5%; in assay [5] it was 20.9%; in assay [6], 35%.

As for `O=C(O)C1C2CCC(O2)C1C(=O)Nc1cccc2cccnc12` (stereo not given), the growth inhibition was 15.3% in assay [1]; 12.4% in assay [2]; -10.2% in assay [3]; -1.15% in assay [4]; 22.5% in assay [5]; 17.8% in assay [6].

As for `c1cncc(CNc2ncn[nH]2)c1`, the growth inhibition in assay [1] is -2.5%; in assay [2], 8.3%; in assay [3] it was -24.1%; in assay [4], -50.3%; in assay [5], -24.9%; in assay [6], -29.8%.

Regarding `COC(=O)c1ccc(Cl)cc1OCC(=O)Nc1ccccc1`, the growth inhibition was -29.1% in assay [1]; -0.55% in assay [2]; -12.2% in assay [3]; -27.7% in assay [4]; -4.6% in assay [5]; -3.65% in assay [6].

Take `CC(=O)N(CCc1ccccc1)C(C)(C#N)c1ccccc1` (stereo not given): the growth inhibition in assay [1] is -0.2%; in assay [2] it was 4%; in assay [3], -30.9%; in assay [4], -22.4%; in assay [5], -12.2%; in assay [6], -29.4%.

On to `COc1ccc(Br)c(C=O)c1NC(C)=O`, for which the growth inhibition was 22.7% in assay [1]; 11.4% in assay [2]; 38.1% in assay [3]; -1.3% in assay [4]; -8.25% in assay [5]; -4.1% in assay [6].

As to `Cn1c(COC(=O)Nc2ccccc2)c(COC(=O)Nc2ccccc2)c2ccc3cc(Cl)c(Cl)cc3c21`, the growth inhibition in assay [1] was 72.9% (active); in assay [2] it was 78.8% (active); in assay [3], 76.3% (active); in assay [4], 81.2% (active); in assay [5], 84.3% (active); in assay [6] it was -44%.

Turning to `CC1c2ncnc(N)c2CN1C(=O)c1ccccc1` (stereo not given), the growth inhibition in assay [1] is 4.55%; in assay [2] it was -6.85%; in assay [3], -3.15%; in assay [4], -20.2%; in assay [5], 6.75%; in assay [6], -4.55%.

As to `CC(=O)N(C)CCc1c[nH]c2ccccc12`, the growth inhibition is -18.4% in assay [1]; -37.5% in assay [2]; -33.9% in assay [3]; 13.2% in assay [4]; 9.85% in assay [5]; -4.8% in assay [6].

As for `CC(=N/O)/C(C)=C/c1ccccc1`, the growth inhibition in assay [1] was 10.1%; in assay [2] it was 7.3%; in assay [3], 1.4%; in assay [4] it was 8.4%; in assay [5] it was 6.25%; in assay [6], 2.7%.

On to `CC/C=N/Nc1ccc([N+](=O)[O-])cc1[N+](=O)[O-]`, for which the growth inhibition in assay [1] is 15.6%; in assay [2] it was -9.1%; in assay [3], 4.6%; in assay [4], 3.3%; in assay [5], 1.6%; in assay [6], 22.6%.

Regarding `CCNC(=O)OC(C)C(O)c1ccccc1` (stereo not given), the growth inhibition in assay [1] was 0.05%; in assay [2], 11.6%; in assay [3] it was 33.2%; in assay [4], 6.8%; in assay [5], -19.6%; in assay [6], 29.2%.

In the case of `Cc1ccc2nccnc2c1`, the growth inhibition in assay [1] is -2.45%; in assay [2], 3.9%; in assay [3], -12.2%; in assay [4] it was 5.1%; in assay [5], 10.9%; in assay [6] it was -1.85%.

As to `c1ccc(CC2CO2)cc1` (stereo not given), the growth inhibition in assay [1] was -2.7%; in assay [2], -17.8%; in assay [3], -1.4%; in assay [4], -15.2%; in assay [5] it was -0.2%; in assay [6] it was -7.9%.

On to `O=C(CCCN1CCC2(CC1)NC(=O)c1ccccc1O2)c1ccc(F)cc1`, for which the growth inhibition in assay [1] was 23.6%; in assay [2] it was 10.6%; in assay [3], 55.5%; in assay [4] it was 48.9%; in assay [5] it was 36.8%; in assay [6] it was 21.7%.

As for `CCOC(=O)c1[nH]n(-c2ccccc2)c(=O)c1/C=N/C(=S)NCCc1ccc(OC)c(OC)c1`, the growth inhibition in assay [1] was 2.05%; in assay [2], -0.6%; in assay [3] it was 5.4%; in assay [4], -10.8%; in assay [5] it was -21%; in assay [6], 13.2%.

Consider `CCCCS(=N)(=O)CC[C@H](N)C(=O)O` (stereo not given in full), for which the growth inhibition in assay [1] was 2.3%; in assay [2], -22.6%; in assay [3], -25.1%; in assay [4], -1.4%; in assay [5] it was -47%; in assay [6] it was -9.85%.

As to `C1=C(c2ccccc2)C(c2ccccc2)=C(c2ccccc2)C(c2ccccc2)C(c2ccccc2)=N1` (stereo not given), the growth inhibition in assay [1] was 2.75%; in assay [2] it was 10.2%; in assay [3] it was -2.95%; in assay [4], 21.4%; in assay [5], -2.5%; in assay [6], 8.55%.

Consider `CCCCCCCCCCCCCCNC(=O)CCl`, for which the growth inhibition is 14.8% in assay [1]; -17.5% in assay [2]; -5.8% in assay [3]; -8.5% in assay [4]; -9.25% in assay [5]; -16.2% in assay [6].

In the case of `Ic1ccc(-c2ccccc2)cc1`, the growth inhibition is -2.95% in assay [1]; -7.7% in assay [2]; 12.1% in assay [3]; -57.7% in assay [4]; 34% in assay [5]; 29.7% in assay [6].

As to `CC(=O)Nc1ccc(/C=N\N=C\c2ccc(NC(C)=O)cc2)cc1`, the growth inhibition in assay [1] was 1.95%; in assay [2], 13.7%; in assay [3], 28.4%; in assay [4], -4.6%; in assay [5], 29.9%; in assay [6], 28.6%.

On to `CCC(O)C(C)CO` (stereo not given), for which the growth inhibition in assay [1] is 11.8%; in assay [2] it was 5.05%; in assay [3] it was 19.3%; in assay [4], -72.8%; in assay [5] it was 7.8%; in assay [6], -46.9%.
